# From PubChem BioAssay
# nsP2pro primary: CHIKV nsP2 protease inhibition, primary qHTS | Q8JUX6 | FRET peptide cleavage, nsP2pro, fluorescence 1 h | Potency, µM (top dose mostly 24.9 µM), most hits filed as inhibitors | 31,000 compounds, 1.1% hits | AID 1964107; note: nearly all actives have a fitted effect of over 60% in size
#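 FRET cleavage of 2.5 uM peptide 2 by 150 nM CHIKV protease domain at pH 8.0 (Tris, Tween 20). Compounds at 7 concentrations (up to 25 uM) preincubated 15 min. Fluorescence read after 1 h at room temperature.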
# nsP2 cell sec: cell-based CHIKV nsP2 protease inhibition, secondary | shares compounds with nsP2pro primary | cell-based CHIKV nsP2 protease reporter assay | Potency, µM (titrated, usually from 51.1 µM), actives largely listed as inhibitors | 450 compounds, 10% hits; note: nearly all actives have a fitted effect of over 70% in size
# NSP2 full ctr: full-length CHIKV NSP2 protease inhibition, selectivity; shares compounds with nsP2pro primary; Full-length CHIKV NSP2 protease enzymatic counterscreen; Potency, µM (top dose mostly 50.7 µM), most hits filed as inhibitors; 410 compounds, 39% hits; AID 1964101; note: nearly all actives have a fitted effect of over 65% in size
# Furin counterscr: inhibits human furin in a CHIKV nsP2 protease selectivity counterscreen. shares compounds with nsP2pro primary. 410 compounds, 6% hits. Potency, µM (titrated, usually from 50.6 µM), usual class: inhibitors. Recombinant human furin enzymatic counterscreen, fluorogenic substrate
# nsP2 NS23 pep: blocks CHIKV nsP2 protease cleavage of endogenous NS2/3 peptide; shares compounds with nsP2pro primary; Potency, µM (titrated, usually from 51 µM), usual class: inhibitors; 410 compounds, 34% hits; Purified CHIKV nsP2 protease, endogenous NS2/3 peptide cleavage; note: nearly all actives have a fitted effect of over 55% in size
# Papain cs: selectivity counter-screen for CHIKV nsP2 protease inhibitors: papain; shares compounds with nsP2pro primary; purified papain protease activity, enzymatic inhibition; Potency, µM (highest dose often 51 µM), usual class: inhibitors; 410 compounds, 5% hits; AID 1964104
# Target sequence (P00784 whole entry, looked up): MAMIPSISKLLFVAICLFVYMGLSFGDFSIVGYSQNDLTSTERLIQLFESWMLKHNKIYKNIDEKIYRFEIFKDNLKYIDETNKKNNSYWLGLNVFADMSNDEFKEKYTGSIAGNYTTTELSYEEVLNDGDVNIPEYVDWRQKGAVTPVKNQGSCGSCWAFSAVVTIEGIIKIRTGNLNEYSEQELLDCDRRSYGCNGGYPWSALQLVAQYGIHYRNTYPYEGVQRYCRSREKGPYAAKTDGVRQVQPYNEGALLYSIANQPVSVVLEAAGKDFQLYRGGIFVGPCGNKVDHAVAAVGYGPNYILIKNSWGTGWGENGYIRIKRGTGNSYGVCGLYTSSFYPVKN
# nsP2pro conf qHTS: CHIKV nsP2 protease inhibition, confirmatory qHTS. shares compounds with nsP2pro primary. CHIKV nsP2 protease enzymatic activity, qHTS. Potency, µM (doses to about 25.5 µM), actives largely listed as inhibitors. 410 compounds, 43% hits. AID 1964105; note: nearly all actives have a fitted effect of over 75% in size
# HCV NS3 4A cs: selectivity counter-screen for CHIKV nsP2 protease inhibitors: HCV NS3/4A; shares compounds with nsP2pro primary; HCV NS3/4A protease biochemical counterscreen; Potency, µM (doses to about 50.9 µM), usual class: inhibitors; 410 compounds, 20% hits; AID 1964106; note: nearly all actives have a fitted effect of over 55% in size
# A number is an active result; – = inactive; ? = inconclusive; ! = not confirmed by another sample; [ ] = remark or other dose. Many of the other results were omitted from the sample, so hits are more common in it than they were. Calls come from the whole dose curve.
SMILES,nsP2pro primary,others
COc1ccc(CN2COc3ccc4c(oc(=O)c5ccccc54)c3C2)cc1OC,–,
Oc1ccc(NCc2ccccc2OCc2ccccc2Cl)cc1,0.849µM,nsP2 cell sec=11.6µM;NSP2 full ctr=10.3µM;Furin counterscr=–;nsP2 NS23 pep=16.3µM;Papain cs=–;nsP2pro conf qHTS=7.98µM;HCV NS3 4A cs=18.3µM
CN(C)CCc1c[nH]c2ccc(CS(=O)(=O)N3CCCC3)cc12,–,
C=C1C[C@]23C[C@H]1[C@@H](O)C[C@H]2[C@@]12C=C[C@H](O)[C@@](C)(C(=O)O1)[C@H]2[C@@H]3C(=O)O,–,
CN1CC(O)CN([S+](=O)([O-])c2cccs2)CC1=O (configuration not stated),–,
CC1=C(O)C(=O)C=C2C1=CC=C1[C@@]2(C)CC[C@@]2(C)[C@@H]3C[C@](C)(C(=O)O)CC[C@]3(C)CC[C@]12C,4.4µM!,nsP2 cell sec=?;NSP2 full ctr=16µM;Furin counterscr=?;nsP2 NS23 pep=4.6µM;Papain cs=?;nsP2pro conf qHTS=1.8µM;HCV NS3 4A cs=21µM
CCN1C(=O)C2(CCN(S(=O)(=O)c3c(C)nn(C)c3C)CC2)c2ccccc21,–,
Cc1ccc(-c2cc(C(=O)Nc3ccc(S(N)(=O)=O)cc3)c3ccccc3n2)cc1C,–,
COc1cc(F)c(CN2CCC3(CCCNC3)C2)c(F)c1 (configuration not stated),–,
CC(C)=CCCC1(C)C=Cc2c(c(C)cc3c2[nH]c2ccccc23)O1 (configuration not stated),–,
CCOC(=O)CCNC(=O)N1CCCC(c2nc(C(C)C)no2)CCNC(=O)CC1 (configuration not stated),–,
CC1(C)[C@@H](O)CC[C@]2(C)[C@H]3CC=C4[C@@H]5C[C@](C)(C(=O)O)CC[C@]5(C)CC[C@@]4(C)[C@]3(C)CC[C@@H]12,–,
CC12CCC3C(C)(C)C(O)CCC3(C)C1Cc1c(oc(C(=O)O)cc1=O)O2 (configuration not stated),–,
Oc1ccc(NCc2ccccc2OCc2ccccc2)cc1,3.01µM,nsP2 cell sec=11.6µM;NSP2 full ctr=?;Furin counterscr=–;nsP2 NS23 pep=18.3µM;Papain cs=–;nsP2pro conf qHTS=?;HCV NS3 4A cs=20.6µM
O=C1Cc2c(-c3ccoc3)n[nH]c2CN1Cc1ccccc1,–,
Cn1ncc(N2CCC(CNC(=O)CCN3CCCC3=O)C2)cc1=O (configuration not stated),–,
CCS(=O)(=O)Nc1ccc(C)n(CC(=O)NC2CCCCC2)c1=O,–,
COC(=O)C12CCC(C)C(C)C1C1=CCC3C4(C)CCC(OC(C)=O)C(C)(C)C4CCC3(C)C1(C)CC2 (configuration not stated),–,
O=C(Cc1ccc(Cl)c(Cl)c1)Nc1ccc([S+](=O)([O-])Nc2ccccn2)cc1,–,
CC(=O)Nc1sc2c(c1-c1ccc3c(c1)CCO3)CCNC2,–,
Fc1cc(Nc2nc(-c3ccncc3)nc3ccccc23)ccc1-c1cccc(OC(F)F)c1,–,
O[C@@H]1CO[C@H]2[C@@H]1OC[C@@H]2n1nnnc1Sc1ncccn1,–,
Cc1ccc(CNC(=O)c2nc(SCc3ccc(F)cc3)ncc2Cl)cc1,–,
O=C(O)c1cc(O)c2c(c1)[O][Bi][O]2,–[0.199 µM],
Cc1cc(O)c2c(c1)C(=O)c1cccc(O)c1C2=O,?,nsP2 cell sec=–;NSP2 full ctr=?;Furin counterscr=–;nsP2 NS23 pep=–;Papain cs=–;nsP2pro conf qHTS=?;HCV NS3 4A cs=–
SMILES,nsP2pro primary,others
C[S+](=O)([O-])N1CC2(CCN(Cc3c[nH]c4ccccc34)CC2)Cc2ccccc21,–,
NC(CO)C(=O)NNCc1ccc(O)c(O)c1O (configuration not stated),1.8µM,nsP2 cell sec=–;NSP2 full ctr=6.5µM;Furin counterscr=–;nsP2 NS23 pep=4.1µM;Papain cs=–;nsP2pro conf qHTS=1.3µM;HCV NS3 4A cs=?
COC[C@@H]1CN(S(=O)(=O)c2c(C)noc2C)C[C@H]1c1ccncc1,–,
CC(=O)Nc1ccc(S(=O)(=O)Nc2ccc([N+](=O)[O-])cc2)cc1,–,
Cc1ccc(OCCn2c(CCN(C)C(=O)C3CCCCC3)nc3ccccc32)cc1,–,
O=C(NC1CCN(c2cc(-c3cccs3)[nH]n2)C1)c1cccnc1 (configuration not stated),–,
C=CCSC(C)C(=O)N1CCCn2nc(C(=O)OC)cc2C1 (configuration not stated),–,
C=C1C(=O)O[C@@H]2/C=C(/C)CC3C=C(C[C@H](OC(=O)/C(C)=C\C)[C@@H]12)C(=O)O3 (some centres not stated),–,
COC(=O)c1ccc(NCC2=CC(C)(C)COc3ccc(OC)cc32)cc1,–,
CC(=O)Nc1ccc(C)c(C(=O)N[C@H](C)c2cccc3ccccc23)c1,–,
Cc1nn(CCC#N)c(C)c1[C@@H]1C=C[C@@H](NCc2ccc(C(C)C)cc2)C1,?,nsP2 cell sec=–;NSP2 full ctr=6µM;Furin counterscr=–;nsP2 NS23 pep=17µM;Papain cs=–;nsP2pro conf qHTS=12µM;HCV NS3 4A cs=4.2µM
Cc1nc(C(C)C)sc1C(=O)N1C[C@@H](C)[C@](O)(C2CCC2)C1,–,
CC(C)(C)c1cccc(-n2cnc3cc(C(=O)N4CCCCC4)ccc32)c1,–,
C=C(C)C(=O)O[C@H]1[C@H]2C(=C)C(=O)O[C@@H]2/C=C(\CO)CC/C=C(/C=O)[C@@H]1O,–,
C=C1C2CCC3C(CCC4[C@@]3(C)CCC[C@@]4(C)C(=O)O)(C2)[C@@H]1OC(=O)/C(C)=C\C (some centres not stated),1.4µM,nsP2 cell sec=–;NSP2 full ctr=–;Furin counterscr=–;nsP2 NS23 pep=–;Papain cs=–;nsP2pro conf qHTS=–;HCV NS3 4A cs=–
CC1(C)SCCN(S(=O)(=O)c2ccc(OCC#CCO)cc2)[C@H]1C(=O)NO,?,nsP2 cell sec=–;NSP2 full ctr=?;Furin counterscr=–;nsP2 NS23 pep=–;Papain cs=–;nsP2pro conf qHTS=?;HCV NS3 4A cs=–
COc1cccc(CNc2ccc(S(=O)(=O)Nc3cccc(N4CCNCC4)c3)cc2)c1O,–,
Cn1nc(C2CCCC2)cc1[C@H]1CN2CC[C@H]1C[C@@H]2CNC(=O)c1cccs1,–,
O=C(Nc1ccc2c(c1)N(C1CCCC1)C(=O)c1ccccc1S2)c1ccccc1F,–,
O=C1C=CC2OC(c3ccccc3)C(O)C2O1 (configuration not stated),?,nsP2 cell sec=?;NSP2 full ctr=?;Furin counterscr=–;nsP2 NS23 pep=?;Papain cs=–;nsP2pro conf qHTS=?;HCV NS3 4A cs=?
CC(C)=CCC[C@](C)(O[C@@H]1O[C@H](CO)[C@@H](O)[C@H](O)[C@H]1O)[C@H]1CC[C@]2(C)[C@@H]1[C@H](O)C[C@@H]1[C@@]3(C)CC[C@H](O)C(C)(C)[C@@H]3CC[C@]12C,–,
O=C1Nc2ccccc2/C1=C\c1ccc(O)c(Cl)c1,–,
